The results in this text go back to PubChem BioAssay (NCI).

About 83,000 compounds went through this panel and 20% of them were active in at least one assay; those are over-represented in the sample as a whole.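 Results are percent growth after 48 hours of single-concentration exposure. 100 means growth as in untreated cells, lower positive values show inhibition; negative values down to -100 show cell death.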 The source made the active and inactive calls.

The test relates to MDA-MB-435 melanoma. As to the kind of experiment: NCI-60 one-dose screen, 48 h (100 = growth as untreated, 0 = no growth, -100 = all killed). To be noted: 10 µM unless noted. On the procedure:
Growth inhibition of the MDA-MB-435 human Melanoma tumor cell line is measured as a screen for anti-cancer activity. Cells are grown in 96 well plates and exposed to the test compound for 48 hours. Compounds are tested at a single concentration, which is 10^-5 M for most compounds. The reported endpoint is percent growth (GI% or GIPRCNT), where numbers from 0 - 100% represent growth inhibition, and numbers from -100% - 0 represent cell death. For example, a value of 40 represents 60% growth inhibition. A value of 0 means no net growth occurred over the course of the experiment. A value of -40 indicates 40% of cells at the beginning of the experiment died by the end of the experiment. A value of -100 means all cells are dead at the end of the experiment.
NCI-60 Human Tumor Cell Lines Screen was performed using the standard one-dose NCI protocol, which is described in more detail at https://dtp.cancer.gov/discovery_development/nci-60/default.htm.
Compounds with GIPRCNT values below 10 were considered active. Activity score was based on GIPRCNT using the following formula: […]
Score is 0 for GIPRCNT values of 100 or above, 50 for GIPRCNT values of 0, and 100 for GIPRCNT values of -100.
As to `CCOC(=O)C1=CCC(n2cc(C)c(=O)[nH]c2=O)O1` (stereo not given), the growth is 113% (inactive).

For `O=C1c2cccc3c([N+](=O)[O-])ccc(c23)C(=O)N1CCCCl`, the growth is -89.3% [100 µM] (active).

In the case of `CNNc1ncnc2c1cnn2-c1ccc(S(N)(=O)=O)cc1`, the growth is 114% (inactive). Take `COc1ccc(C2CC(c3ccc4c(c3)OCO4)=NN2C=O)cc1` (stereo not given): the growth is 110% (inactive).

With `CC(C)C[C@H](NC(=O)/C=C/Cn1ccc2ccccc2c1=O)B(O)O`, the growth is -44.3% (active). The value for `Nc1ccc(N=Nc2ccccc2)cc1[N+](=O)[O-]` was 101% (inactive); that for `Cc1ccc(-c2c3c(N)nc(-c4ccncc4)nc3nc3c2c(C)nn3-c2ccccc2)cc1` was 31.4% (inactive). For `COc1cc(/C(Cl)=C/C=C/C(=O)c2c(C)[n+]([O-])c3ccc(Cl)cc3[n+]2[O-])cc(OC)c1OC`, the growth is 6.9% (active). `COC(=O)[C@H](Cc1cn(C)cn1)NC(=O)[C@H](Cc1ccccc1)NC(=O)Nc1cc(C(F)(F)F)cc(C(F)(F)F)c1`: the growth was -85.4% [100 µM] (active).

Take `COc1ccc(C(=O)COc2ccc(/C=C3\Oc4ccc5ccccc5c4C3=O)cc2)cc1`: the growth is 101% (inactive). The value for `Nc1ccc2c(c1)Cc1cc(Cl)c(Cl)cc1-2` was 28.1% (inactive). The value for `O=c1[nH]c(SCc2ccccc2)nc2nc(Nc3ccc(NC(=S)Nc4ccccc4)cc3)nc(-c3ccc(O)cc3O)c12` was 104% (inactive); that for `C[C@H]1C(=O)N2c3ccccc3[C@@]3(O)C[C@@H](n4cnc5ccccc5c4=O)C(=O)N1[C@@H]23` was 109% (inactive); that for `O=C1/C(=C/c2ccccc2O)C(=S)SN1Cc1ccco1` was 56.4% (inactive). `COc1ccc(OC)c(CCn2cncc2-c2c[nH]c3cc(Br)ccc23)c1`: the growth was 11.8% (inactive). The value for `Oc1ccc(/C=N/Nc2nc3ccccc3s2)c(O)c1` was 39.7% (inactive); that for `COc1cc(/C=N/NC(=O)c2ccc(C(F)(F)F)nc2Nc2ccc(Cl)cc2C)ccc1O` was 39.2% (inactive); that for `COc1cnc2c(c1)C(=O)c1c-2n(CCCn2ccnc2)c(=O)c2cc(F)ccc12` was -60.3% (active). In the case of `Cc1sc2nc(NCCc3cccs3)[nH]c(=O)c2c1C` it was 84.2% (inactive); in that of `COc1ccc2c(c1)CC/C(=C\c1ccc(OCC(=O)Nc3nc4ccccc4s3)cc1)C2=O`, 100% (inactive); in that of `N/C(=N\c1nc2ccccc2s1)NC(=O)Nc1ccccc1Cl`, -31.8% (active). In the case of `COc1ccc(C2=NN(C(C)=O)C(c3c(C)nn(-c4ccccc4)c3N3CCOCC3)C2)cc1` (stereo not given), the growth was 97.2% (inactive). Regarding `N#Cc1c(-c2ccccc2)cc(-c2ccccc2)n(CCC(=O)O)c1=O`, the growth is -9.89% (active). In the case of `CCSc1nc(-c2ccc(F)cc2)c(C#N)c(=O)[nH]1` it was 101% (inactive); in that of `COC(=O)CC1=C(c2ccc([N+](=O)[O-])cc2)CCC1=O`, 105% (inactive); in that of `COc1ccc(N2CCN(CC(=O)N3CCN(c4nnc(-c5ccc(Cl)cc5)c(-c5ccc(Cl)cc5)n4)CC3)CC2)cc1`, 57.5% (inactive). In the case of `COc1ccc(C2=NN(C(C)=O)C(c3cccc(Nc4ccnc5cc(Cl)ccc45)c3)C2)cc1` (stereo not given) it was 41.4% (inactive); in that of `Cc1cc(Br)c(C)cc1Br`, 99.8% (inactive).

Consider `COc1cc(/C=C/c2cc(/C=C/c3ccc(O)c(OC)c3)n(C(=O)Cc3ccccc3)n2)ccc1O`, for which the growth was -10.2% (active).

Consider `CC(=O)[C@H]1CC[C@H]2[C@@H]3C[C@H](C)C4=CC(=O)CC[C@]4(C)[C@H]3C(=O)C[C@]12C`, for which the growth is 119% (inactive).

Take `O=C1CSC(c2ccccc2Cl)N1c1nnc(Cn2nnc3ccccc32)o1` (stereo not given): the growth was 93.4% (inactive). The value for `COc1ccc(NC(=O)c2ccccc2-c2ccccc2)c(C(N)=O)c1` was -22.6% (active); that for `COc1cc(/C=C\C(C)=N\Nc2ccccc2)ccc1O` was 69.7% (inactive).

Turning to `COc1ccc2c(c1)CC[C@@H]1[C@@H]2CC[C@]2(C)[C@@H](O)C(=O)C[C@@H]12`, the growth is 102% (inactive).

On to `COc1ccc(CCN2C(=O)CCC3=C2CCCC3=O)cc1OC`, for which the growth is 103% (inactive). For the compound `CC12CCC3C(=CCc4cc(O)ccc43)C1CCC2=O` (stereo not given), the growth was 73% (inactive).

With `CC1CN(/N=C/c2ccc([N+](=O)[O-])o2)C(=N)O1` (stereo not given), the growth is 100% (inactive). In the case of `N#Cc1c(-c2ccc(F)cc2)n2c(nc1=O)SC(=O)C2=O` it was 96.5% (inactive); in that of `N#Cc1c(NC(=O)c2ccco2)[n+]([O-])c2cc(Cl)c(Cl)cc2[n+]1[O-]`, 126% (inactive). In the case of `Cc1cc(C)c(C(=O)c2cccs2)c(C)c1` it was 122% (inactive).
